Activity calls are given as the source filed them. Where a call stands in place of a potency, no number is given. Calls follow the shape of the dose curve; as a rule, active = well fitted curve in the direction sought with a large enough effect in the repeat runs; inconclusive = weak or mixed curves; inactive = flat fitted curve, though single readings scatter.
Experiment: qHTS assay to test for compound auto fluorescence at 590 nm (red) in HepG2 cells (AID 720674)
Settings: HepG2 autofluorescence, red 540/590 nm, 1 h; series mostly up to 91.3 µM
Source text: U.S. Tox21 Program National Center for Advancing Translational Sciences [NCATS] NIH Chemical Genomics Center [NCGC] U.S. Environmental Protection Agency [EPA] National Institutes of Environmental Health Sciences [NIEHS] National Toxicology Program [NTP] U.S. Food and Drug Administration [FDA] Tox21 Assay Overview: Compound auto fluorescence often interferes with screening of the compound library against various biological targets and signaling pathways. Some of these compounds may have fluorophoric properties. Such properties may interfere with the assay outputs resulting in false positives and/or negatives. To decrease such complications and ensure the compound activities are relevant in terms of biological response, the Tox21 10K compound library was screened for auto fluorescence. From the fluorophores used as reporter signals in our screening assays, the auto fluorescence equivalencies of compounds against three fluorophores have been evaluated: Triamterene, Fluorescein and Rose Bengal sodium for blue, green and red fluorescence, respectively. The fluorescence intensities were measured using Excitation/Emission wavelengths at 405/460nm, 485/535nm and 540/590nm for blue, green and red labels, respectively. This assay includes the red fluorescence data.
Tox21 Assay Protocol Summary: 2,000 HepG2 cells in 5 uL of culture medium (MEM containing 10% FBS) per well were dispensed into black wall/clear bottom 1536-well plates using a Multidrop Combi Dispenser (ThermoFisher Scientific, Waltham, MA). The assay plates were incubated overnight at 37 C to allow cell attachment to the well bottom, followed by the transfer of 23 nL compound or DMSO vehicle by a pintool work station (Kalypsys , San Diego, CA). After the assay plates were incubated for 1 hr at 37 C and 5% CO2, fluorescence intensities in the assay plates were measured by an Envision (PerkinElmer, Shelton, CT) plate reader using three labels for measuring blue, green and red fluorescence at […] 460, 535 and 590 nm respectively.

Row | Compound | fluorescence, relative to Rose Bengal | Potency
1 | CN(C)CCCN1c2ccccc2Sc2ccccc21 | 0.23% [at 18.6 µM] (inactive) | 
2 | CCOC(=O)Cc1cccc2ccccc12 |  | inactive
3 | CC(=O)[O][Al][O]C(C)=O |  | inactive
4 | Nc1cccc(S(=O)(=O)c2cccc(N)c2)c1 |  | inactive
5 | c1ccc(-c2ccccn2)nc1 |  | inactive
6 | CCc1c(C(=O)NN2CCCCC2)nn(-c2ccc(Cl)cc2Cl)c1-c1ccc(Br)cc1 |  | inactive
7 | C=C(C)C(=O)OCCO |  | inactive
8 | CCO[C@H](Cc1ccc(OCCc2ccc(OS(C)(=O)=O)cc2)cc1)C(=O)O |  | inactive
9 | CCOCC(O)COc1ccc(NC(=O)CC[S+](C)C)cc1 (stereo not given) |  | inactive
10 | Nc1c(CC(=O)O)cccc1C(=O)c1ccc(Br)cc1 |  | inactive
11 | O=C1c2ccccc2S(=O)(=O)N1CCCCN1CCN(c2ncccn2)CC1 |  | inactive
12 | O=C(O)CC(=O)C(=O)O |  | inactive
13 | CCCCCCCCCCCc1ccccc1 |  | inactive
14 | COc1ccc(C(=O)c2ccc(OC)cc2O)c(O)c1 |  | inactive
15 | CCCCCCCCCCCCCCOS(=O)(=O)O |  | inactive
16 | CN(C)CCN(Cc1ccc(Cl)cc1)c1ccccn1 | 0.0058% [at 18.6 µM] (inactive) | 
17 | CC1=CC[C@H](C(C)C)C=C1 |  | inactive
18 | CC(C)OC(=O)C(C)N(C(=O)c1ccccc1)c1ccc(F)c(Cl)c1 (stereo not given) |  | inactive
19 | CC(C)C[C@H]1C(=O)N2CCC[C@H]2[C@]2(O)O[C@](NC(=O)[C@@H]3C=C4c5cccc6[nH]c(Br)c(c56)C[C@H]4N(C)C3)(C(C)C)C(=O)N12 |  | inactive
20 | CN(C)C(=O)NC1(c2ccccc2)CCN(CC[C@@]2(c3ccc(F)c(F)c3)CN(C(=O)c3ccccc3)CCO2)CC1 |  | inactive

Row | Compound | fluorescence, relative to Rose Bengal | Potency
21 | CCOC(=O)C1=C[C@]2(CC)CCCN3CCc4c(n1c1ccccc41)[C@@H]32 |  | inactive
22 | C#Cc1cccc(Nc2ncnc3cc(OCCOC)c(OCCOC)cc23)c1 |  | inactive
23 | O=C(O)C1(C(=O)Nc2ccc(Cl)cc2Cl)CC1 |  | inactive
24 | CCCCCCCCCCCC(=O)OC[C@@H](O)[C@H]1OC[C@H](OCCO)[C@H]1OCCO |  | inactive
25 | CC(C)(COC(=O)c1ccccc1)COC(=O)c1ccccc1 |  | inactive
26 | Cc1cccc(Nc2ccccc2)c1 |  | inactive
27 | COC(=O)C1=C(C)NC(COC(N)=O)=C(C(=O)OC(C)C)C1c1cccc(Cl)c1Cl (stereo not given) |  | inactive
28 | CCn1cc(C(=O)O)c(=O)c2cnc(N3CCNCC3)nc21 | 0.305% [at 18.6 µM] (inactive) | 
29 | O=P(O)(OCc1ccccc1)OCc1ccccc1 |  | inactive
30 | CCNc1cc(O)ccc1C |  | inactive
31 | C#CCN(C)CCCOc1ccc(Cl)cc1Cl |  | inactive
32 | OC[C@H]1O[C@@H](OCCc2ccc(O)cc2)[C@H](O)[C@@H](O)[C@@H]1O |  | inactive
33 | C[N+](C)(C)CCOC(=O)CCC(=O)OCC[N+](C)(C)C |  | inactive
34 | C=C(C)C(=O)OCCOCC |  | inactive
35 | CCc1cc(C2=C(C(=O)O)N(c3ccccc3C(F)(F)F)S(=O)(=O)c3ccccc32)cc2c1OCO2 |  | inactive
36 | CC(=O)c1ccc2c(c1)N(CCCN1CCC(CCO)CC1)c1ccccc1S2 | -0.311% [at 18.6 µM] (inactive) | 
37 | CC(=O)[O][Al] |  | inactive
38 | CC[N+](C)(CC)CCOC(=O)C(O)(c1ccccc1)C1CCCCC1 (stereo not given) |  | inactive
39 | O=C1C(O)=C(O)C(=O)C(O)=C1O |  | inactive
40 | CC1(c2ccccc2)OC(C(=O)O)=CC1=O (stereo not given) |  | inactive

— PubChem BioAssay (Tox21)
